# Laboratory results: PubChem BioAssay
# For some assays here: Potency and affinity values are given separately. Some of the results follow. Records with an inconclusive call do not appear. Activity calls are given as the source filed them. Unless noted, how the calls were made is not given here.
# Key:
# [1] = Ring1 mRNA increase in mouse ESCs, confirmation, esBAF inhibitor project, cell-based, mouse ESC, RT-qPCR, cherry-pick (AID 743176;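 active means Ring1 gene expression raised more than 2-fold over untreated cells in both replicates at either tested dose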;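 further: Ring1 transcript normalised to actin housekeeping signal by TaqMan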); conditions: mouse ESC E14, Ring1 mRNA RT-qPCR fold change, stronger effect = higher value
# [2] = Fgf4 mRNA decrease in mouse ESCs, confirmation, esBAF inhibitor project, cell-based, mouse ESC, RT-qPCR, cherry-pick (AID 743177;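 active means Fgf4 expression under 0.8 fold of control in both repeat measurements at one or both tested doses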;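 further: Fgf4 transcript normalised to actin in duplex TaqMan qPCR; cells exposed to compound for 24 h before lysis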); conditions: mouse ESC E14, Fgf4 mRNA qPCR fold change, stronger effect = lower value
# [3] = esBAF inhibition via Bmi1 de-repression, confirmation, cell-based, RT-qPCR, mouse ESC, single point, cherry-pick (AID 743180;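 active means Bmi1 expression fold change above 6 at either tested concentration, seen in replicate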); conditions: mouse ESC E14, Bmi1 mRNA qPCR fold, stronger effect = higher value
# [4] = A549 cell cytotoxicity, cytotoxicity control, plate reader, single point, cherry-pick (AID 743188); conditions: at 25 µM
# [5] = HepG2 cell cytotoxicity, cytotoxicity control, plate reader, single point, cherry-pick (AID 743189; in the data active means activity change below about -50%); conditions: at 25 µM, stronger effect = lower value
# [6] = HEK293 cell cytotoxicity, cytotoxicity control, plate reader, single point, cherry-pick (AID 743190; in the data active means activity change below about -38%, passing the limit was not always enough); conditions: at 25 µM
# [7] = A549 cell cytotoxicity, dose response, cytotoxicity control, plate reader, cherry-pick, antagonist series (AID 743412);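 further: 0% = neutral control wells and -100% = positive control wells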
# [8] = cytotoxicity in OVCAR8 ovarian cancer cells, dose response, PAX8 project, cell-based, plate reader, dry powder samples (AID 743197)
# [9] = HepG2 cell cytotoxicity, dose response, cytotoxicity control, plate reader, cherry-pick, antagonist series (AID 743416);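 further: 0% = neutral control wells and -100% = positive control wells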
smiles,measurement,setting,value
COc1ccc(C(=O)CCc2ccccc2O)c(OC)c1,fold change,"[1]; Ring1 fold increase, at 7 µM",1.29
same,fold change,[1]; at 33 µM,1.23 (inactive)
same,Fgf4 expression fold change,"[2]; Fgf4 expression, at 7 µM",0.836
same,Fgf4 expression fold change,[2]; at 33 µM,0.979 (inactive)
same,fold change,"[3]; Bmi1 de-repression, at 7 µM",1.55
same,fold change,[3]; at 33 µM,1.13 (inactive)
same,cell viability change % (negative = cytotoxic),[4],-6.31% (inactive)
same,"activity change, negative = inhibition",[5],-33.9% (inactive)
same,"activity change, negative = inhibition",[6],14.9% (inactive)
COc1ccc(CNC(=O)COc2ccccc2C(=O)c2cnn(-c3ccccc3)c2)cc1OC,fold change,"[1]; Ring1 fold increase, at 7 µM",1.09
same,fold change,[1]; at 33 µM,1.32 (inactive)
same,Fgf4 expression fold change,"[2]; Fgf4 expression, at 7 µM",1.03
same,Fgf4 expression fold change,[2]; at 33 µM,0.967 (inactive)
same,fold change,"[3]; Bmi1 de-repression, at 7 µM",1.36
same,fold change,[3]; at 33 µM,1.57 (inactive)
same,cell viability change % (negative = cytotoxic),[4],0.333% (inactive)
same,"activity change, negative = inhibition",[5],-55.5% (active)
same,"activity change, negative = inhibition",[6],-15.3% (inactive)
CC(C)(C)NC(=O)Cn1nnc(-c2ccccc2Cl)n1,fold change,"[1]; Ring1 fold increase, at 7 µM",1.18
same,fold change,[1]; at 33 µM,1.12 (inactive)
same,Fgf4 expression fold change,"[2]; Fgf4 expression, at 7 µM",0.977
same,Fgf4 expression fold change,[2]; at 33 µM,0.933 (inactive)
same,fold change,"[3]; Bmi1 de-repression, at 7 µM",1.16
same,fold change,[3]; at 33 µM,1.15 (inactive)
same,cell viability change % (negative = cytotoxic),[4],-11.9% (inactive)
same,"activity change, negative = inhibition",[5],-3.1% (inactive)
same,"activity change, negative = inhibition",[6],-13.6% (inactive)
Cc1ccc(C(=O)Nc2ccc3c(c2)OCO3)cc1S(=O)(=O)N1CCCCC1,fold change,"[1]; Ring1 fold increase, at 7 µM",1.42
same,fold change,[1]; at 33 µM,1.4 (inactive)
same,Fgf4 expression fold change,"[2]; Fgf4 expression, at 7 µM",0.993
same,Fgf4 expression fold change,[2]; at 33 µM,0.915 (inactive)
same,fold change,"[3]; Bmi1 de-repression, at 7 µM",1.85
same,fold change,[3]; at 33 µM,1.9 (inactive)
same,cell viability change % (negative = cytotoxic),[4],4.97% (inactive)
same,"activity change, negative = inhibition",[5],-30.2% (inactive)
same,"activity change, negative = inhibition",[6],-2.34% (inactive)
O=C(O)c1ccc(N/N=C/c2c[nH]c3ccccc23)cc1,outcome,[7],inactive
COc1ccc(N=Cc2c(O)[nH]c3ccccc23)cc1OC,fold change,"[1]; Ring1 fold increase, at 7 µM",1.32
same,fold change,[1]; at 33 µM,1.03 (inactive)
same,Fgf4 expression fold change,"[2]; Fgf4 expression, at 7 µM",1.1
same,Fgf4 expression fold change,[2]; at 33 µM,1.2 (inactive)
same,fold change,"[3]; Bmi1 de-repression, at 7 µM",1.45
same,fold change,[3]; at 33 µM,2 (inactive)
same,cell viability change % (negative = cytotoxic),[4],0.475% (inactive)
same,"activity change, negative = inhibition",[5],24% (inactive)
same,"activity change, negative = inhibition",[6],-17.2% (inactive)
CCc1c(C)sc(NC(=O)c2cccs2)c1C(N)=O,fold change,"[1]; Ring1 fold increase, at 7 µM",1.31
same,fold change,[1]; at 33 µM,0.944 (inactive)
same,Fgf4 expression fold change,"[2]; Fgf4 expression, at 7 µM",1.09
same,Fgf4 expression fold change,[2]; at 33 µM,1.11 (inactive)
same,fold change,"[3]; Bmi1 de-repression, at 7 µM",1.35
same,fold change,[3]; at 33 µM,1.67 (inactive)
same,cell viability change % (negative = cytotoxic),[4],-14% (inactive)
same,"activity change, negative = inhibition",[5],-29% (inactive)
same,"activity change, negative = inhibition",[6],-22.2% (inactive)
Cc1nc(-c2ccccc2)sc1-c1nnc(C2CC2)o1,fold change,"[1]; Ring1 fold increase, at 7 µM",1.23
same,fold change,[1]; at 33 µM,1.31 (inactive)
same,Fgf4 expression fold change,"[2]; Fgf4 expression, at 7 µM",0.99
same,Fgf4 expression fold change,[2]; at 33 µM,1.05 (inactive)
same,fold change,"[3]; Bmi1 de-repression, at 7 µM",1.21
same,fold change,[3]; at 33 µM,1.79 (inactive)
same,cell viability change % (negative = cytotoxic),[4],1.56% (inactive)
same,"activity change, negative = inhibition",[5],-14.2% (inactive)
same,"activity change, negative = inhibition",[6],-0.816% (inactive)
Cc1cc(Cl)nc(NC(=O)Nc2cccc(Cl)c2)n1,fold change,"[1]; Ring1 fold increase, at 7 µM",1.34
same,fold change,[1]; at 33 µM,1.28 (inactive)
same,Fgf4 expression fold change,"[2]; Fgf4 expression, at 7 µM",0.987
same,Fgf4 expression fold change,[2]; at 33 µM,1.08 (inactive)
same,fold change,"[3]; Bmi1 de-repression, at 7 µM",1.61
same,fold change,[3]; at 33 µM,1.24 (inactive)
same,cell viability change % (negative = cytotoxic),[4],-1.39% (inactive)
same,"activity change, negative = inhibition",[5],-22.4% (inactive)
same,"activity change, negative = inhibition",[6],1.81% (inactive)
COC(=O)c1ccc2nc(NC(=O)C(C)(C)C)sc2c1,outcome,[7],inactive
CN(C)c1ccc(CSc2ccccc2)cc1,fold change,"[1]; Ring1 fold increase, at 7 µM",1.14
same,fold change,[1]; at 33 µM,1.08 (inactive)
same,fold change,"[3]; Bmi1 de-repression, at 7 µM",1.01
same,fold change,[3]; at 33 µM,0.984 (inactive)
same,cell viability change % (negative = cytotoxic),[4],5.13% (inactive)
same,"activity change, negative = inhibition",[5],-22.2% (inactive)
same,"activity change, negative = inhibition",[6],0.895% (inactive)
O=S(=O)(NC[C@@H]1CC[C@@H]2[C@@H](CN2CC(c2ccccc2)c2ccccc2)O1)c1ccccc1F,outcome,[8],inactive
COc1ccc(OCC(=O)Nc2nccs2)cc1,outcome,[7],inactive
same,outcome,[9],inactive
Cc1cc(C(=O)COC(=O)C2CC2)c(C)n1-c1ccc(F)cc1,outcome,[7],inactive
same,outcome,[9],inactive
O=C(O)c1ccc(N/N=C/c2ccc(OC(=O)c3cccc(Cl)c3)cc2)cc1,outcome,[7],inactive
same,outcome,[9],inactive
O=C(c1cc(-c2ccc(Cl)cc2Cl)on1)N1CCOCC1,outcome,[7],inactive
same,outcome,[9],inactive
Cc1ccc(C(=O)Nc2ccc3c(c2)OCCO3)c(Cl)c1,outcome,[7],inactive
same,outcome,[9],inactive
CN(C)c1ccc(-c2nc3cc(N)ccc3o2)cc1,outcome,[7],inactive
same,outcome,[9],inactive
CCOc1ccc(C(=O)Nc2cccc(C(=O)O)c2C)cc1Cl,outcome,[7],inactive
same,outcome,[9],inactive
Cc1ccc(C(=O)CN2C(=O)c3ccccc3S2(=O)=O)cc1,outcome,[7],inactive
same,outcome,[9],inactive
C=CCNc1nc(-c2cc3ccccc3o2)cs1,outcome,[7],inactive
same,outcome,[9],inactive
O=C1OCCC1Sc1nnc(-c2ccc(Cl)cc2Cl)o1 (centres undefined),outcome,[7],inactive
same,outcome,[9],inactive
Cc1c(NC(=O)c2ccc(-c3ccccc3)cc2)cccc1C(=O)O,outcome,[7],inactive
same,outcome,[9],inactive
